# Assay outcomes: PubChem, several laboratories
# Lmaj promast: reduces viability of Leishmania major promastigotes; inhibition, % at 10 µM; actives 9% (n = 200,000); resazurin fluorescence viability; in the data active = inhibition above about 50%;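 note: promastigotes grown with compound for 44 hours at 28 °C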
# INS promoter inh: TRM-6 insulin promoter activity inhibition | TRM-6 cells (human fetal islet line), insulin promoter-eGFP reporter, imaging; reporter expression induced with tamoxifen | inhibition, % at 2 µM | actives 0.9% (n = 130,000) | AID 1273;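 active = inhibition above the mean plus 3 SD, with well images judged a real hit on visual review, cut at about 60% in these data, passing the limit was not always enough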
# Ins promoter up: MIN6 insulin promoter up-regulation; MIN6 insulin promoter-GFP reporter, high-content imaging; hits give high values; z-score at 5 µM; actives 0.3% (n = 190,000); AID 1625;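 active = z-score above 3 at 5 µM with at least 500 cells counted in the well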
# WT yeast gro inh: growth inhibition of WT yeast, mitochondrial fusion screen; inhibition, % at 10 µM; AID 1362; mitochondrial fusion phenotypic screen, WT strain; actives 2.1% (n = 190,000); in the data active = inhibition above about 58%; tested in S. cerevisiae
# Autophagy HCS: modulators of autophagy; MEF GFP-LC3 puncta imaging; test concentration mostly 10 µM; calls only at 10 µM (by protocol); AID 463193; actives 0.98% (n = 190,000);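 active = percentage of spot-positive cells more than 3 SD above its plate mean, without a fluorescence outlier flag or 80% toxicity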;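 note: spot-positive cell cutoff set from DMSO-treated cells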
# * = called active by the depositor; i = inactive; ? = inconclusive; . = no result given; + = active, no number. This is a sample that favours compounds with a hit; in the whole collection about 11% have one here.
SMILES,Lmaj promast,INS promoter inh,Ins promoter up,WT yeast gro inh,Autophagy HCS
Cc1ccc(NS(=O)(=O)c2cccc(C(=O)Nc3cc(C)on3)c2)cc1,90.6*,-368.8,0.12,9.7,i
Fc1ccccc1CSc1nc2ccccc2[nH]1,90.8*,74.3*,0.41,38.4,i
CC(C)(C)c1nnc(N/N=C/c2cc(Br)ccc2O)n(N)c1=O,98.1*,40.0,-4.83,16.3,i
CCCCc1c(C)nc2ccc(Br)cc2c1SCCC#N,9.2,.,-0.8,60.4*,i
C=CCn1c(=O)c2ccc(C(=O)NCc3ccccc3)cc2n(Cc2ccccc2Cl)c1=O,56.0*,12.0,-0.21,6.8,i
CN1CCN(CC/C=C2/c3ccccc3Sc3ccc(S(=O)(=O)N(C)C)cc32)CC1,.,.,0.03,18.9,.
CC(C)Cc1nn2c(N)c(/C=C3\C=Nc4ccccc43)c(=O)nc2s1,14.4,-304.8,-0.1,9.8,i
COc1cccc(NC(=O)Nc2ccncc2)c1,14.9,.,-0.45,1.5,i
O=C(c1ccccc1Cl)N1N=C(c2ccc(Br)cc2)CC1c1nc2ccccc2[nH]1 (stereo unspecified),20.0,-21.6,.,73.5*,i
Cn1cc(Cl)c(C(=O)OCC(=O)Nc2nc(-c3ccc(Br)cc3)cs2)n1,100.0*,3.2,.,26.4,i
COC(=O)c1cnn(-c2nc(OC)cc(OC)n2)c1C,-2.4,18.2,0.18,10.7,i
O=C(OCc1nnc(-c2ccccc2)o1)C12CC3CC(CC(Br)(C3)C1)C2,29.1,0.0,-0.39,69.6*,i
COc1ccc(C=O)cc1Cn1c(C)cc(C)c(C#N)c1=O,11.8,-5.0,.,0.7,i
Cc1ccc(N(CC(=O)NCCSc2nc3ccccc3s2)S(=O)(=O)c2ccccc2)c(C)c1,11.8,24.2,-0.33,2.8,i
Cc1cc(OCC(=O)Nc2ccncc2)c(C)cc1Br,-0.3,9.9,-0.14,59.8*,i
CCc1ccc(N2CC(C(=O)N/N=C/c3cc([N+](=O)[O-])ccc3O)CC2=O)cc1 (stereo unspecified),47.1,20.0,-0.01,-34.1,i
CCOC(=O)CNCCC(=O)c1ccc(Br)cc1,63.5*,.,.,-7.4,i
COC(=O)C1=C(C)N(c2cccc(C)c2)C(=O)/C1=C\c1cccs1,15.8,.,-0.58,-1.7,i
O=C(C1=C[C@@H](c2ccc(C(F)(F)F)cc2)C[C@@H](OCc2ccc(CO)cc2)O1)N1CCN(Cc2ccc3c(c2)OCO3)CC1,55.9*,.,-0.28,36.8,i
O=C(CSc1n[nH]c(-c2ccccc2Cl)n1)NCc1cccc(C(=O)O)c1,-9.3,.,0.02,13.3,i
C=CCNc1ncnc2c1[nH]c1ccc(Cl)cc12,100.2*,93.1*,0.14,33.8,i
Cc1cc(C)c2c(=O)c(/C=C3\NC(=S)NC3=O)coc2c1,.,.,0.14,.,.
CCN(CC)S(=O)(=O)c1ccc(N2CCOCC2)c(NC(=O)C(C)(C)C)c1,.,.,-0.13,.,.
O=C1NC(c2ccccc2)Nc2c1sc(=S)n2-c1ccccc1 (stereo unspecified),15.6,44.4,-0.38,9.2,i
N#CC(C#N)=C1C=CC=CN1/C(=C\c1ccccc1Cl)C(=O)c1ccccc1,-1.8,-261.1,-0.32,67.5*,i
SMILES,Lmaj promast,INS promoter inh,Ins promoter up,WT yeast gro inh,Autophagy HCS
O=C(Nc1ccc(Cl)cc1)OCCn1nnnc1C(c1ccccc1Cl)N1CCOCC1 (stereo unspecified),89.8*,-2.9,1.31,-27.3,i
O=C(COC(=O)c1ccc2c(c1)C(=O)N(Cc1ccncc1)C2=O)Nc1ccccc1[N+](=O)[O-],54.4*,-4.0,0.18,-1.0,i
Clc1ccccc1CN(Cc1ccccc1)C(c1cccs1)c1nnnn1C1CCCC1 (stereo unspecified),59.9*,.,-6.23,-4.4,i
CC(C)[C@@H]1CC[C@@H](C)c2c(-c3ccccc3)n[nH]c21,18.1,.,-0.9,62.4*,i
O=C(N/N=C1\CCc2ccccc21)c1ccccc1O,-4.6,.,0.92,29.7,i
CCCC(=O)Nc1ccc(C(=O)/C=C/c2ccc(SC)cc2)cc1,23.3,.,-0.05,-0.9,i
COc1ccc(-c2csc(N3C(=O)C4C5c6ccccc6C(c6ccccc65)C4C3=O)n2)cc1 (stereo unspecified),60.2*,8.3,0.99,14.7,i
CC1Cc2ccccc2N1C(=O)CNCCCN(C)C (stereo unspecified),-1.2,-8.1,0.77,-22.4,i
O=C(Nc1cccc(Cl)c1)O/N=C\c1ccncc1,0.0,27.3,.,-21.5,i
Cc1oc(-c2ccccc2F)nc1CN1CCC(C(=O)NCCC2=CCCCC2)CC1,28.4,.,-1.03,98.3*,i
O=C1C(Cl)=C(NCCN2CCCCC2)C(=O)c2ccccc21,99.3*,i,?,4.1,i
CN1CCCC(C#CC(O)(c2ccccc2)c2ccccc2)C1 (stereo unspecified),78.3*,-20.0,0.35,-19.3,i
O=C(C1=C[C@H](c2ccccc2)C[C@H](OCc2ccc(CO)cc2)O1)N1CCOCC1,-9.6,.,-0.43,-33.2,i
O=Cc1cccn1-c1sc2c(c1C(=O)O)CCCC2,19.7,37.0,0.13,-21.8,i
CCOc1ccc(OC(=O)C(CCS(C)(=O)=O)N2C(=O)c3ccccc3C2=O)cc1 (stereo unspecified),71.6*,21.9,0.12,7.1,i
COc1ccc2c(C)nc(Nc3nc(C)cc(C)n3)nc2c1,21.6,-158.3,-0.49,18.3,i
O=C(Cc1ccc(Cl)cc1)Nc1cccc(S(=O)(=O)Nc2ccccc2F)c1,69.1*,16.2,-0.8,-6.7,i
Cn1cc(/C=C2\SC(=S)N(NC(=O)c3ccccc3)C2=O)c2ccccc21,-1.3,-12.5,.,-0.5,i
CCN(Cc1ccccc1)C(=O)COC(=O)c1cc(Cl)nc(Cl)c1,-1.8,.,0.23,11.1,i
COc1cccc(NC(=O)Cn2c(=O)oc3cc(S(=O)(=O)N4CCCC4)ccc32)c1,.,.,-0.56,.,.
CC(C)NC(=O)C1CCN(C2CCN(Cc3ccc4cccc(F)c4n3)CC2)CC1,73.4*,.,-1.41,8.8,i
Cc1cccc2[nH]c3c(N4CC=C(c5ccc(F)cc5)CC4)ncnc3c12,.,.,-2.51,.,.
CCCCN(C)CCCNC(=O)c1cn(CC)c2ccc(S(=O)(=O)N3CCc4ccccc4C3)cc2c1=O,99.2*,-100.0,-0.65,3.5,i
O=[N+]([O-])c1ccc(Cl)cc1N1CCOCC1,3.7,11.1,.,-0.7,i
COCCOC(=O)c1c(NC(=O)CN2CCCc3ccccc32)sc(C(N)=O)c1C,21.9,.,-0.06,4.8,i
SMILES,Lmaj promast,INS promoter inh,Ins promoter up,WT yeast gro inh,Autophagy HCS
CCOC(=O)/C(=C\c1ccccc1)C(=O)c1cc(C(C)=O)c(Nc2ccccc2)s1,100.5*,-29.0,0.71,29.9,+
COc1ccc(N(CC(=O)Nc2cccc(N(C)S(C)(=O)=O)c2)S(=O)(=O)c2ccc(C)cc2)cc1,66.6*,.,0.43,5.0,i
CCC(=O)Nc1ccc(C(=O)NCc2ccccn2)cc1,-1.9,.,0.42,3.6,i
CCOC(=O)Cn1c(=N)n(CCOc2ccc(OC)cc2)c2ccccc21,-0.9,-14.3,-0.19,5.1,i
Cc1nc(N2CCN(C)CC2)c2c(C)c(C(=O)Nc3ccc(F)cc3)sc2n1,8.4,0.0,.,.,i
CCOC(=O)C1=C(O)/C(=C/c2ccc(OCC(=O)O)c(OCC)c2)SC1=Nc1ccccc1,11.4,35.7,-0.25,-2.7,i
